RAD52 anneal inh = RAD52 (human) annealing inhibition. AID 651710. 360,000 tested, 0.46% active. inhibition, % at 18.7 µM. P43351. recombinant RAD52 DNA annealing, FRET fluorescence;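 active = every replicate showing at least 50% inhibition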
Target sequence (P43351 whole entry, looked up): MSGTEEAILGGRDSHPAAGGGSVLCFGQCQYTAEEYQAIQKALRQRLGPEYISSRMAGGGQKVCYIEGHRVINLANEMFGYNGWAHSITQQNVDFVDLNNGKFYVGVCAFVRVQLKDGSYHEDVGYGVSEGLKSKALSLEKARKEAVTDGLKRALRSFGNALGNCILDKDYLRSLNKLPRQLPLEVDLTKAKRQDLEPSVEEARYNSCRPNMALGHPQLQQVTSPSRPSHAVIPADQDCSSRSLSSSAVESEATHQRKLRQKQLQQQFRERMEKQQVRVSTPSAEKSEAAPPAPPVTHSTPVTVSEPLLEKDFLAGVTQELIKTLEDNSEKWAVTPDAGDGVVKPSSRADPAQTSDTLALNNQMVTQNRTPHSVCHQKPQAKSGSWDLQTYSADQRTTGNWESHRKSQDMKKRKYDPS
NRP1-CendR mod = alters CendR peptide binding to human NRP-1 | O14786 | FAM-RPARPAR peptide binding to NRP-1, fluorescence polarization | inhibition, % at 25 µM | 360,000 tested, 0.85% active | AID 602438;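 active = inhibition or corrected inhibition above about 18%, plus a signal ratio from 0.5 to 1.5, limit read from the data, passing the limit was not always enough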
RAD54 inh = inhibitors of human RAD54 branch migration; 360,000 tested, 0.14% active; RAD54 Holliday junction branch migration, FAM/BHQ fluorescence; Q92698; inhibition, % at 10.4 µM;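 active = mean normalized replicate activity at least 40 and at least half of replicates scoring 40 or more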;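 note: 0% = median of neutral control wells and 100% = median of positive control wells; inhibitors cause a drop in the FAM fluorescence signal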
N-glyco inh = N-linked glycosylation inhibition; 360,000 tested, 0.23% active; D54 ERlucT glycosylation luciferase reporter, 24 h; percent of 100 nM tunicamycin response; reporter increase, % at 12.5 µM;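 active = mean luciferase reporter signal, scaled so untreated is 0 and the glycosylation-blocking control 100, at or above a set limit in every replicate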;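 note: luciferase carries N-glycosylation sites so blocking glycosylation raises the light; 0% = median of neutral control wells and 100% = median of 100 nM tunicamycin wells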
miR-122 sensor = miR-122 inhibition in Huh7 cells; Huh7 miR-122 Renilla luciferase sensor, 48 h; neutral wells = 0, positive control = 100; activation (reporter increase), % at 12.5 µM; 340,000 tested, 0.3% active;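 active = mean replicate activation score at least 90 and every replicate individually at or above 90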;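 note: higher luciferase means less miR-122 activity so hits act as miR-122 inhibitors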
DNA FID counter = fluorescent intercalator displacement, NS3 helicase counter-screen; AID 1845; DNA fluorescent intercalator displacement, fluorescence; inhibition, % at 7.9 µM; 290,000 tested, 0.17% active; in the data active = inhibition above about 37%;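 note: 0% = vehicle and 100% = reference compound; higher means more ethidium bromide displaced from hairpin DNA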
Active calls of the source: *; [ ] = another dose, or the depositor's remark. Shown are actives, neighbours in structure and some others; about 1.5% of the full set was active somewhere.

How did CC(C)NC(=O)Nc1ccc2c(c1)C(=O)N([C@H](C)CO)C[C@H](C)[C@@H](CN(C)Cc1ccncc1)OCCCC[C@H](C)O2 do in these assays?
RAD52 anneal inh: -5.1; RAD54 inh: 3.5; miR-122 sensor: 2.0[16.7 µM]

What do the screens show for `COc1ccc(C(=O)n2nc(C)cc2C)cc1Br`?
NRP1-CendR mod: 4.7; RAD54 inh: -8.2; N-glyco inh: 1.2; miR-122 sensor: -5.6; DNA FID counter: -2.7

How did Cc1cccc(C2=NNC(=O)C(c3ccc(Cl)cc3)C2)c1 (configuration not stated) do in these assays?
RAD52 anneal inh: -17.6; NRP1-CendR mod: 24.6*; N-glyco inh: -4.4; DNA FID counter: -17.3

What do the screens show for `CCCc1c(-c2ccc(F)cc2)ncn1Cc1ccccc1OC`?
RAD52 anneal inh: -13.9; NRP1-CendR mod: 22.2*

Results for CN1C[C@@H]2[C@@H]3C(=O)N(Cc4ccccc4)C(=O)[C@@H]3[C@](C)(C1=O)N2C(=O)c1ccc(Cl)cc1 ?
RAD52 anneal inh: -1.0; NRP1-CendR mod: 31.4*; RAD54 inh: -3.3; N-glyco inh: 0.2; miR-122 sensor: -5.1

How did CC[C@H](C)[C@@H]1NC(=O)c2cc([N+](=O)[O-])cc(I)c2NCC[C@@H](C(N)=O)NC(=O)[C@H](CCCN=C(N)N)NC1=O do in these assays?
RAD52 anneal inh: 38.3; DNA FID counter: 12.0

How did Cn1c(=O)c2cc(S(=O)(=O)NCCC(=O)NCCC3=CCCCC3)ccc2n(C)c1=O do in these assays?
RAD52 anneal inh: 2.9; NRP1-CendR mod: 15.2; RAD54 inh: 0.1; N-glyco inh: -0.8; miR-122 sensor: 103.5*; DNA FID counter: -18.7

How did O=C(NCCCN1CCOCC1)c1cc(-c2ccc(F)cc2)on1 do in these assays?
NRP1-CendR mod: -3.9; RAD54 inh: 8.8; N-glyco inh: 15.2; miR-122 sensor: 1.6; DNA FID counter: 2.2

What do the screens show for `CCOC(=O)CCC(NC(=O)CCCC(=O)NC(CCC(=O)OCC)C(=O)OCC)C(=O)OCC` (configuration not stated)?
RAD52 anneal inh: 1.8; NRP1-CendR mod: 22.2*; N-glyco inh: 1.4; DNA FID counter: -9.4

What do the screens show for `O=C1[C@H]2[C@@H](/C=C/c3ccccc3)N3C(=O)CN(Cc4ccccn4)C(=O)[C@@]3(Cc3ccccc3)[C@H]2C(=O)N1c1ccccc1`?
RAD52 anneal inh: -47.5; NRP1-CendR mod: -9.9; RAD54 inh: 0.3; N-glyco inh: 1.4; miR-122 sensor: 2.7; DNA FID counter: -34.9

Results for O=C(Cc1cccs1)NNC(=S)NCc1ccc(Cl)cc1 ?
NRP1-CendR mod: 1.0; RAD54 inh: -1.1; N-glyco inh: -1.1; miR-122 sensor: 9.2; DNA FID counter: -8.3

What do the screens show for `O=C(Cc1ccc(Cl)cc1)NNC(=S)NC(=O)c1cccs1`?
RAD52 anneal inh: -12.7; NRP1-CendR mod: 37.4*; N-glyco inh: 0.0; DNA FID counter: -7.9

Results for CC(=O)N1CCc2cc(S(=O)(=O)Nc3cccc(C(F)(F)F)c3)ccc21 ?
NRP1-CendR mod: -5.1; RAD54 inh: -4.2; N-glyco inh: -1.5; miR-122 sensor: 99.7*; DNA FID counter: -6.9

Results for O=C1NC(=O)/C(=C/c2ccco2)N1 ?
RAD52 anneal inh: -19.3; NRP1-CendR mod: 25.4*; RAD54 inh: -2.4; N-glyco inh: -1.5; miR-122 sensor: -2.2

Results for COc1ccc2c3c(n(C)c2c1)[C@H](CO)N(Cc1ccccc1)CC31CCN(CC2CC2)CC1 ?
RAD52 anneal inh: -0.1

How did C/C=C/c1ccc2c(c1)O[C@@H](CN(C)C(C)=O)[C@@H](C)CN([C@H](C)CO)S2(=O)=O do in these assays?
RAD52 anneal inh: 3.2; RAD54 inh: 11.9; miR-122 sensor: 4.8[16.7 µM]

Results for O=C(NCc1ccccc1)c1nc[nH]c1C(=O)N1CCN(c2ccccc2)CC1 ?
RAD52 anneal inh: -38.7; NRP1-CendR mod: 30.1*; RAD54 inh: 4.7; N-glyco inh: 3.6; miR-122 sensor: -5.3

What do the screens show for `C#CCOCCOCCOCCNc1nc(N2CCN(C(=O)[C@H](Cc3ccc(O)cc3)n3cc([C@@H](N)C(C)CC)nn3)CC2)nc(N2CCN(C(=O)[C@H](CCCCN)n3cc([C@@H](N)CO)nn3)CC2)n1` (some centres not stated)?
NRP1-CendR mod: -3.5; RAD54 inh: -42.3; N-glyco inh: -0.6; miR-122 sensor: 68.8; DNA FID counter: 43.7*

Results for COc1ccc2c3c(n(C)c2c1)[C@@H](CO)NCC31CN(CC2CC2)C1 ?
RAD52 anneal inh: 56.1*

What do the screens show for `COCCCn1c(=O)/c(=C\c2ccccc2OC(F)F)s/c1=C(/C#N)C(N)=O`?
RAD52 anneal inh: -52.6; NRP1-CendR mod: -32.5; RAD54 inh: -10.6; N-glyco inh: -0.6; miR-122 sensor: 167.1*; DNA FID counter: -6.9

How did Cc1noc(C)c1NC(=O)N(C)C[C@H]1OCCCC[C@H](C)Oc2ccc(NC(=O)Cc3ccccc3)cc2C(=O)N([C@@H](C)CO)C[C@H]1C do in these assays?
RAD52 anneal inh: 4.6; RAD54 inh: 1.0; miR-122 sensor: 0.4[16.7 µM]

Results for CCC(=O)N1CC(=O)N2[C@H](C1)[C@@H](c1ccc(-c3cccnc3)cc1)[C@@H]2CO ?
RAD52 anneal inh: 11.3

How did O=C(Nc1ccccc1F)N[C@@H]1CC[C@@H](CCNS(=O)(=O)c2ccc(Cl)cc2)O[C@@H]1CO do in these assays?
RAD52 anneal inh: 5.7; RAD54 inh: -1.3; miR-122 sensor: 2.9[16.7 µM]

Results for CCCS(=O)(=O)N1CCC(Cc2ccc(OC)cc2)(C(=O)OCC)CC1 ?
RAD52 anneal inh: -15.4; NRP1-CendR mod: 39.3*; N-glyco inh: -2.3; DNA FID counter: -31.0

How did O=[N+]([O-])c1c(Nc2ccc(O)cc2)cc(Cl)c2nonc12 do in these assays?
RAD52 anneal inh: 28.8; NRP1-CendR mod: 26.3*; RAD54 inh: 19.2; N-glyco inh: -18.1; DNA FID counter: 4.0

What do the screens show for `CN1C(=O)c2cc(NC(=O)C3CCOCC3)ccc2OC[C@@H]2O[C@@H](CC(=O)NCc3ccc4c(c3)OCO4)CC[C@H]21`?
RAD52 anneal inh: 14.8; RAD54 inh: -6.0

How did COc1ccc2c3c(n(C)c2c1)[C@H](CO)NCC31CCN(CC2CC2)CC1 do in these assays?
RAD52 anneal inh: 62.8*

Results for COc1cc(-c2nc(-c3ccccc3)c(-c3cccs3)[nH]2)cc(OC)c1OC ?
NRP1-CendR mod: -28.6; RAD54 inh: 10.0; N-glyco inh: 56.6*; miR-122 sensor: -11.1; DNA FID counter: -15.2
